Screening data from PubChem.
Rows were chosen to be rich in hits. Some 3.5% of all compounds tested hit in one or more screens of this group.
FBW7 act: human FBW7 E3 ligase activation, primary screen; AlphaScreen FBW7–phospho-cyclin E peptide binding, activator screen; normalized activity (activation), % at 26.1 µM; AID 1259310; Q969H0; 0.13% of 650,000 active; in the data active = normalized activity above about 1.9%;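 also: purified mutant Fbw7 with reduced substrate affinity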
Target sequence (Q969H0 whole entry, looked up): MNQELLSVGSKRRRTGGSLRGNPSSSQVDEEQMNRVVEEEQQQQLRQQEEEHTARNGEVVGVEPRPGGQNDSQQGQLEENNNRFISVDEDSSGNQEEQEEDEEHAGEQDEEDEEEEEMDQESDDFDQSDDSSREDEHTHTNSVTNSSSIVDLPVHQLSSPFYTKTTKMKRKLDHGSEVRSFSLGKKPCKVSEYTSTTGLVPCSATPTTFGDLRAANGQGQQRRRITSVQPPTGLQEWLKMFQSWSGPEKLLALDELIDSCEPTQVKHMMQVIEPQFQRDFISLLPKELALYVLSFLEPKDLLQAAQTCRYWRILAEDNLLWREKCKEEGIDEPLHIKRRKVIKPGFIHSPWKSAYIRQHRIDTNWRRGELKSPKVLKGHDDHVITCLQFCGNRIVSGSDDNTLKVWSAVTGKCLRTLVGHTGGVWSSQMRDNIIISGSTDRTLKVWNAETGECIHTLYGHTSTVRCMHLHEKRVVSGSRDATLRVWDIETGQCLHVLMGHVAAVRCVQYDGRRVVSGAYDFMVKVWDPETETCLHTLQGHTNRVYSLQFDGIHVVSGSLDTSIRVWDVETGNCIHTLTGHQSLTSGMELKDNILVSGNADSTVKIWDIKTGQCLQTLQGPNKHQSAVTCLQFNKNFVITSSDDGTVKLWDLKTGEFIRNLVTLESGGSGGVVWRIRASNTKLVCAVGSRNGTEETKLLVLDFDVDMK
GPR151 activ: activators of human GPR151 | Q8TDV0 | PathHunter beta-arrestin GPR151 cells, luminescence | activation, % at 11.2 µM | 1% of 650,000 active; in the data active = activation above about 4.9%;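 also: 0% = median of compound wells and 100% = cells with positive control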
MITF primary: blocks human microphthalmia-associated transcription factor. AlphaScreen MITF homodimerization, bead proximity signal. 0.91% of 650,000 active. AID 1259374. O75030. inhibition, % at 2.6 µM; in the data active = inhibition above about 50%;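 also: 0% = vehicle wells with protein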
TEAD-YAP inh: TEAD-YAP interaction inhibition; inhibition, % at 9.12 µM; AID 1259422; HEK-TIYL cells, TEAD-Gal4/YAP UAS-luciferase luminescence; 1.4% of 640,000 active; in the data active = inhibition above about 32%;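 also: 0% = median of test compound wells and 100% = reference inhibitor wells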
GPR151 conf act: human GPR151 activation, confirmation screen. shares compounds with GPR151 activ. GPR151 PathHunter beta-arrestin cells, luminescence, 90 min; % of EA-reagent control over plate median. activation, % at 11.2 µM. 6,700 tested, under 10 active. AID 1508609;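 active = mean percent activation across replicates above the confirmation screen cutoff of 4.91%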
GPR119 ag: counter-screen for GPR151 activators: effect on human GPR119; shares compounds with GPR151 activ; GPR119 PathHunter beta-arrestin cells, luminescence, 90 min; 0 = compound-well median, 100 = enzyme-acceptor control; activation, % at 11.2 µM; 0.3% of 6,700 active; AID 1508611;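 active = mean percent activation in the counterscreen above 29.09%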;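 also: counterscreen on off-target GPR119 to flag nonselective hits from the GPR151 activator screen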
Numbers without * were called inactive; . = no result given; ! = not confirmed by another sample.

SMILES	FBW7 act	GPR151 activ	MITF primary	TEAD-YAP inh	GPR151 conf act	GPR119 ag
Cn1c(=O)c2c(SCC(=O)Nc3ccc(F)cc3)nc(CC(C)(C)C)nc2n(C)c1=O	0	1	12	13	.	.
CN1CCN(c2cc(-c3cccnc3)nc(-c3ccccn3)n2)CC1	1	3	13	4	.	.
O=C(Nc1nc(-c2ccc(I)cc2)cs1)C1CC1	0	5.9*	13	-41	0	9
C/C(=N\Nc1nnc2c(n1)[nH]c1ccccc12)c1ccc([N+](=O)[O-])cc1	0	5.9*	7	-26	0	-16
O=C(NCc1ccc(Cl)cc1Cl)c1ccccn1	0	7.8*	2	2	0	3
CCCCCCOc1ccc(/C=N\NC(=O)CCc2n[nH]c(=O)[nH]c2=O)cc1OC	0	-1	4	-15	.	.
O=C1Nc2ccc3ccccc3c2C(c2ccccc2)N1 (configuration not stated)	1	9.1*	1	16	-1	-13
CCOc1ccc(Nc2n[nH]c(=S)n2-c2ccc(OCC)cc2)cc1	0	6.3*	0	4	1	5
COc1ccccc1Cn1c(=S)[nH]c2cc(C(=O)N3CCC(C(N)=O)(N4CCCCC4)CC3)ccc2c1=O	0	5.8*	7	11	2	10
C=CCN1C(=O)c2oc3ccccc3c(=O)c2C1c1cccc([N+](=O)[O-])c1 (configuration not stated)	0	5.8*	-19	-8	0	-3
CN(C)c1ccc(NC2CC(=O)N(c3cccc4ccccc34)C2=O)cc1 (configuration not stated)	0	5.6*	33	5	0	4
Cn1c2ccc(Br)cc2c2nnc(N/N=C\c3ccccc3O)nc21	0	-1	-14	0	.	.
COc1ccc2c(c1)c(CC(=O)Nc1nnc(C)o1)c(C)n2C(=O)c1ccc(Cl)cc1	0	5.7*	13	9	1	2
c1ccc(CN2CCC(Nc3nc(Nc4ccc5ncccc5c4)nc4c3ncn4-c3ccsc3)CC2)cc1	0	5.5*	-5	2	0	-13
Cc1c(Cl)cccc1NC(=O)CSc1nccc(=O)[nH]1	0	5.3*	6	11	0	10
O=C(CN1C(=O)C2(SCC(=O)N2c2ccc(F)cc2)c2ccccc21)NCCc1ccccc1 (configuration not stated)	0	1	-1	12	.	.
O=C1C=C(Nc2ccc(I)cc2)CCC1	0	-1	-3	-5	.	.
COc1ccc(C/C(N)=N/OC(=O)Cc2ccccc2)cc1	0	-1	0	-7	.	.
CSCCC(NC(C)=O)C(=O)Oc1ccc2c3c(c(=O)oc2c1)CCCC3 (configuration not stated)	1	5.4*!	15	4	0	-4
COc1ccc(S(=O)(=O)N2CCN(Cc3ccc([N+](=O)[O-])cc3)CC2)cc1	0	1	3	0	.	.
O=C(Nc1ccc([N+](=O)[O-])cc1Cl)c1cnn2cc(Br)cnc12	0	7.2*	3	0	-1	6
CCCN1CCN(c2ncnc3sc(C(=O)Nc4cc(C)on4)c(C)c23)CC1	0	0	9	2	.	.
O=[N+]([O-])c1ccc(Cl)cc1NCCOCC(F)(F)F	0	5.2*	10	7	0	-1
C1=CCC(CN2CCN(C3CCCC3)CC2)CC1 (configuration not stated)	0	5.1*	33	-6	1	13
C=C(C)CN(CC)C(=O)CC1(c2ccccc2)CC(=O)N(CCCOc2cccnc2)C1=O (configuration not stated)	0	-1	9	1	.	.
O=[N+]([O-])c1ccccc1CN1CCC(O)CC1	0	1	21	-9	.	.
COc1ccccc1C(=O)Nc1ccnn1C1CCN(C2CCCCC2)CC1	0	5.1*	5	-3	1	10
CCC(CC)C(=O)Nc1c2c(nn1-c1ccc(OC)cc1)CS(=O)(=O)C2	0	7.4*	-4	-2	-1	8
O=C1N[C@H](CO)C(=O)N2C[C@@H](NCc3ccc(Cl)cc3)C[C@@H]12	0	0	-2	-16	.	.
COC(=O)CN(c1ccc(Cl)cc1Cl)S(C)(=O)=O	0	7.3*	6	5	-1	-11
